About 83,000 compounds went through this panel and 20% of them were active in at least one assay; those are over-represented in the sample as a whole.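 The test compound was applied at a single concentration to cells in 96-well plates for 48 hours, and percent growth was recorded.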 A number with no mark means an inactive call. Calls of active or inactive are those of the source. Rule for the calls: active = growth percent below 10; inactive = the rest.
test system: HCC-2998 colon; assay: NCI-60 one-dose screen, 48 h (100 = growth as untreated, 0 = no growth, -100 = all killed); conditions: 10 µM unless noted

Question: For CC(C)n1cc(C2=C(c3cccc4ccccc34)C(=O)NC2=O)c2cc(Br)ccc21, which growth is on record?
Answer: 52.1%

Question: With Oc1c(Cl)cc(Cl)c2ccc(CN3CCNCC3)nc12 as the molecule, how does the growth read?
Answer: 60.1%

Question: How did the growth turn out when CCN1CCN(c2cc(C(=O)Nc3cccc(Nc4ccc5c(OC)cccc5n4)c3)cc(C(F)(F)F)c2)CC1 was run?
Answer: -53.3% (active)

Question: C#CCOc1ccc(C2=NN(C)C3N=C(Cl)c4ncn(C)c4N23)cc1OCC#C (stereo unspecified) was tested. Which growth did it give?
Answer: 104%

Question: With CC(C)=CC(=O)C1C(=O)c2ccccc2C1=O as the molecule, how does the growth read?
Answer: 111%

Question: With COc1cc(NC(=O)c2cncnc2Nc2ccc3c(ccn3Cc3cccc(F)c3)c2)cc(OC)c1 as the molecule, how does the growth read?
Answer: 72.9%

Question: With CCCC[N+]1(C)CCN=C1Cc1ccccc1 (stereo unspecified) as the molecule, how does the growth read?
Answer: 93.7%

Question: How did the growth turn out when O=C(COc1ccc(/C=C2\Oc3ccccc3C2=O)cc1)Nc1nccs1 was run?
Answer: 97.7%

Question: For CN1CCN(Cc2ccc(NC(=O)c3cncc(C#Cc4c(N)ncc5cc(F)ccc45)c3)cc2C(F)(F)F)CC1, which growth is on record?
Answer: 51.4%

Question: Which growth does the source give for Nc1cc(-c2ccc(Cl)cc2)nn1-c1nc(-c2ccc(Br)cc2)cs1 here?
Answer: 101%

Question: With O=c1c(Cc2ccc(F)cc2)cc(-c2ccccc2)nn1C/C(=N/O)c1ccccc1 as the molecule, how does the growth read?
Answer: 61.3%

test system: KM12 colon; assay: as above; conditions: 10 µM unless noted

Question: Which growth does the source give for COc1cccc(C2C3=C(COC3=O)N(CCO)c3cc4c(cc32)OCCO4)c1 (stereo unspecified) here?
Answer: -11.8% (active)

Question: For CCN=c1sc2c(n1NC(=O)c1cc3ccc1CCc1ccc(cc1)CC3)C(=O)c1ccccc1C2=O, which growth is on record?
Answer: -29.9% (active)

Question: With COc1cccc(/C=C/C(=O)/C=C(/C=C/c2cccc(OC)c2OC)OB(F)F)c1OC as the molecule, how does the growth read?
Answer: 86.5%

Question: How did the growth turn out when COc1ccc(Nc2nccc(Nc3ccc4[nH]ncc4c3)n2)cc1 was run?
Answer: 10%

Question: How did the growth turn out when O=c1n(C2OC(CO)C(O)C2O)ccc2nccn12 (stereo unspecified) was run?
Answer: 103%

Question: For C=CCn1c(SCC(=O)Nc2ccc(C(=O)/C=C/c3ccc(Cl)cc3)cc2)nnc1-c1ccc(Cl)c(Cl)c1, which growth is on record?
Answer: 85.2%

Question: NCCNc1ccc([N+](=O)[O-])cc1 was tested. Which growth did it give?
Answer: 115%

Question: For O=C1CC2C=CCN2C=C1NC(=O)c1ccccc1 (stereo unspecified), which growth is on record?
Answer: 101%

Question: O=C(/C=C/c1ccc(Cl)cc1)c1ccc(Nc2ccnc3cc(Cl)ccc23)cc1 was tested. Which growth did it give?
Answer: 50%

Question: COc1cccc(-c2nn(-c3ccccc3)cc2-c2ccnc(-c3cccnc3)c2)c1 was tested. Which growth did it give?
Answer: 94.7%

Question: How did the growth turn out when Cc1nc2sc(C(=O)Nc3ccccc3)c(N)c2cc1C(O)c1ccccc1 (stereo unspecified) was run?
Answer: 18.3%

Question: COC(=O)c1c(C(=O)OC)c2ccc3c4ncccc4ccc3n2c1C(=O)c1ccc(C)cc1 was tested. Which growth did it give?
Answer: 97%

Question: How did the growth turn out when CN1CCN(Cc2ccc(NC(=O)c3cncc(C#Cc4c(N)ncc5ccccc45)c3)cc2C(F)(F)F)CC1 was run?
Answer: -65.2% (active)

Question: O=C(NCCN1CCOCC1)c1cncnc1Nc1ccc2c(ccn2Cc2ccccn2)c1 was tested. Which growth did it give?
Answer: 107%

Question: For CCCCCCCCOC(=O)c1c(C)[nH]c(/C=C2\N=C(c3ccc[nH]3)C=C2OC)c1C, which growth is on record?
Answer: 0.693% (active)

Question: With COc1ccc(Nc2nc(Nc3cc(C)[nH]n3)c3cc(OC)c(OC)cc3n2)cc1 as the molecule, how does the growth read?
Answer: -74% [20 µM] (active)

Question: O=C1c2c(c3c4cccnc4[nH]c3c3ccc4ccccc4c23)C(=O)N1O was tested. Which growth did it give?
Answer: 50.2%

Question: How did the growth turn out when CCOC(=O)c1c2c(n3ccc(NC(=O)CCN4CCCC4)cc13)C(=O)c1ncccc1C2=O was run?
Answer: -89.4% (active)

Question: How did the growth turn out when COC(=O)c1c(C)nc(C)c2c1C(=O)C(Br)=C(NCCN1CCOCC1)C2=O was run?
Answer: 96.9%

Question: With CCN1C(=O)N(CC)C2C1NC(=S)N2/N=C/C=C/c1ccccc1 (stereo unspecified) as the molecule, how does the growth read?
Answer: 8.65% (active)

Question: With COCCNC(=O)Cc1cc(-c2ccc(Cl)cc2)n(-c2ccccc2)c1C as the molecule, how does the growth read?
Answer: 91.7%

Question: With Cc1nn(C)c2ncnc(Nc3ccccc3Br)c12 as the molecule, how does the growth read?
Answer: 108%

Question: CCOC(=O)c1cnc2sc(-c3ccc(OC)cc3)nc2c1Cl was tested. Which growth did it give?
Answer: 90.7%

Question: With C=C(CNCCO)[C@@H]1CC[C@]2(CO)CC[C@]3(C)[C@H](CC[C@@H]4[C@@]5(C)CCC(NCCO)C(C)(C)[C@@H]5CC[C@]43C)[C@@H]12 (stereo partly specified) as the molecule, how does the growth read?
Answer: 63.4%

Question: With O=C1c2c(c3c4cc(F)ccc4oc3c3[nH]c4ccccc4c23)C(=O)N1O as the molecule, how does the growth read?
Answer: 39.5%

Question: Cc1nn(-c2ccccc2)c(Oc2ccccc2)c1/C=N/NC(=O)Cn1c(=O)sc2ccccc21 was tested. Which growth did it give?
Answer: 56%

Question: Which growth does the source give for O=S(=O)(Nc1ccc(Br)cc1)c1ccc(-c2cnc(C3CC3)o2)cc1 here?
Answer: 24.6%

Question: For O=C1c2ccccc2C(=O)c2cc(Cn3c[n+](Cc4ccc5ccccc5c4)c4ccccc43)ccc21, which growth is on record?
Answer: 25.5%

Question: With Cc1cc2c(c(C)n1)CN(C(=O)Nc1nc(-c3cncs3)ccc1N)C2 as the molecule, how does the growth read?
Answer: 95.8%

Question: Which growth does the source give for CC(C)n1cc(C2=C(c3cccc4ccccc34)C(=O)NC2=O)c2cc(Br)ccc21 here?
Answer: 36.5%

Question: For Oc1c(Cl)cc(Cl)c2ccc(CN3CCNCC3)nc12, which growth is on record?
Answer: 49.6%

Question: With CCN1CCN(c2cc(C(=O)Nc3cccc(Nc4ccc5c(OC)cccc5n4)c3)cc(C(F)(F)F)c2)CC1 as the molecule, how does the growth read?
Answer: -10.3% (active)

Question: C#CCOc1ccc(C2=NN(C)C3N=C(Cl)c4ncn(C)c4N23)cc1OCC#C (stereo unspecified) was tested. Which growth did it give?
Answer: 102%

Question: For CC(C)=CC(=O)C1C(=O)c2ccccc2C1=O, which growth is on record?
Answer: 103%

Question: How did the growth turn out when COc1cc(NC(=O)c2cncnc2Nc2ccc3c(ccn3Cc3cccc(F)c3)c2)cc(OC)c1 was run?
Answer: 34.8%

Question: For CCCC[N+]1(C)CCN=C1Cc1ccccc1 (stereo unspecified), which growth is on record?
Answer: 118%

Question: For O=C(COc1ccc(/C=C2\Oc3ccccc3C2=O)cc1)Nc1nccs1, which growth is on record?
Answer: 69.7%

Question: For CN1CCN(Cc2ccc(NC(=O)c3cncc(C#Cc4c(N)ncc5cc(F)ccc45)c3)cc2C(F)(F)F)CC1, which growth is on record?
Answer: 5.8% (active)

Question: Nc1cc(-c2ccc(Cl)cc2)nn1-c1nc(-c2ccc(Br)cc2)cs1 was tested. Which growth did it give?
Answer: 104%

Question: How did the growth turn out when O=c1c(Cc2ccc(F)cc2)cc(-c2ccccc2)nn1C/C(=N/O)c1ccccc1 was run?
Answer: 34.7%

Reference: PubChem BioAssay (NCI)
